Here are results for 31 molecules from PubChem BioAssay (NCI).

Compounds without any hit were thinned out: in the full panel of roughly 83,000, 20% have a hit.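 For each line, cells grew in 96-well plates with the test compound present at a single concentration for 48 hours.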 Values without a mark were called inactive. Calls of active or inactive are those of the source. The calls were made as follows: active = growth percent below 10; inactive = the rest.

Holding throughout (assay): NCI-60 one-dose screen, 48 h (100 = growth as untreated, 0 = no growth, -100 = all killed)
One assay deals with T-47D breast. To be noted: 10 µM unless noted.
In a further assay the test system is MDA-MB-435 melanoma. Conditions: 10 µM unless noted.
Another assay deals with SW-620 colon. Conditions: 10 µM unless noted.
For the next assay, the system named is MCF7 breast. To be noted: 10 µM unless noted.
The subject of another assay is HCT-116 colon. Conditions: 10 µM unless noted.
For another assay, the system named is KM12 colon. Conditions: 10 µM unless noted.
Another assay has as its system HCC-2998 colon. Conditions: 10 µM.
The subject of a further assay is BT-549 breast. To be noted: 10 µM unless noted.

For the molecule `Clc1nc(Cl)c2ncn(C/C=C\Cn3cnc4c(Cl)nc(Cl)nc43)c2n1`, the growth in the assay with T-47D breast was -44.4% (active); in the assay on MDA-MB-435 melanoma, -66.9% (active); in the assay with SW-620 colon, -52.6% (active); in the assay on MCF7 breast, -78% (active); in the assay on HCT-116 colon, -71% (active); with KM12 colon, -69.2% (active).
Regarding `Brc1ccc([I+]c2ccc(Br)cc2)cc1`, the growth with T-47D breast was 16.4%; with SW-620 colon it was 17.8%; in the assay on MCF7 breast it was 7.26% (active); in the assay on HCT-116 colon, 8.91% (active); with HCC-2998 colon, 25%; in the assay with KM12 colon, 3.55% (active).
As for `Cc1ccc(-[n+]2c3cc(N)c(C)cc3nc3cc(C)c(Nc4ccccc4)cc32)cc1`, the growth was -74.7% (active) in the assay with T-47D breast; -73.6% (active) with MDA-MB-435 melanoma; -71.8% (active) in the assay on SW-620 colon; -81.8% (active) in the assay with MCF7 breast; -100% (active) in the assay on HCT-116 colon; -98% (active) in the assay with HCC-2998 colon. Moreover, the growth in the assay with KM12 colon was -92.7% (active).
Regarding `CNC(=O)c1cc(Oc2cccc3nc(Nc4ccc(Oc5ccccc5)cc4)ccc23)ccn1`, the growth in the assay with T-47D breast was 43.3%; in the assay on BT-549 breast, 57.2%; with SW-620 colon it was 87.8%; in the assay with MCF7 breast, 43.2%; in the assay on HCT-116 colon, 48%; with HCC-2998 colon it was 94%. Also, in the assay with KM12 colon, the growth was 67.8%.
As to `O=S1(=O)OC(c2cc(Cl)c(O)c(Br)c2)(c2cc(Cl)c(O)c(Br)c2)c2ccccc21`, the growth with T-47D breast was 114%; in the assay on MDA-MB-435 melanoma, 124%; in the assay on SW-620 colon, 99.6%; in the assay on MCF7 breast, 104%; in the assay on HCT-116 colon, 96.7%; in the assay with HCC-2998 colon, 103%. Moreover, the growth in the assay with KM12 colon is 106%.
With `CNC(=O)c1cc(COc2nnc(Nc3ccc(Cl)cc3)c3ccoc23)ccn1`, the growth in the assay on T-47D breast was 15.2%; with BT-549 breast, 29.8%; in the assay on SW-620 colon, 108%; with MCF7 breast, 48.1%; in the assay with HCT-116 colon, 35.5%; in the assay on HCC-2998 colon, 94.3%. The growth in the assay with KM12 colon is 53.8%.
Turning to `O=C(N/N=C/c1ccc(Cl)cc1)c1cc(-c2cc3ccccc3o2)nn1-c1ccccc1`, the growth with T-47D breast was 85.6%; with MDA-MB-435 melanoma, 103%; with SW-620 colon it was 101%; with MCF7 breast, 85.6%; in the assay on HCT-116 colon, 92.3%; in the assay with KM12 colon it was 102%.
Take `CC(=O)C1CC(C)CCC1C(C)C` (configuration not stated): the growth with T-47D breast was 71.9%; with MDA-MB-435 melanoma, 121%; in the assay on SW-620 colon, 106%; with MCF7 breast, 85.3%; with HCT-116 colon, 61.6%; in the assay on HCC-2998 colon it was 104%. Besides, the growth with KM12 colon was 98%.
In the case of `ClCc1ccc(-c2ccc(Cn3cnc4c(Cl)nc(Cl)nc43)cc2)cc1`, the growth in the assay with T-47D breast is -23.5% (active); in the assay on MDA-MB-435 melanoma, 4.56% (active); in the assay with SW-620 colon, -31.6% (active); in the assay on MCF7 breast, -31.8% (active); in the assay with HCT-116 colon it was -59.6% (active); in the assay with KM12 colon, -66.9% (active).
For the molecule `Ic1ccccc1-c1ccccc1`, the growth was 107% in the assay on T-47D breast; 121% with MDA-MB-435 melanoma; 102% in the assay with SW-620 colon; 103% in the assay with MCF7 breast; 111% in the assay on HCT-116 colon; 114% in the assay with HCC-2998 colon. Also, the growth in the assay with KM12 colon was 109%.
On to `COc1cc2c(cc1OCCCCN1CCN(CC(=O)Nc3ccc(Cl)cc3C(=O)c3ccccc3Cl)CC1)N=CC1CCCN1C2=O` (configuration not stated), for which the growth in the assay with T-47D breast is -65.4% (active); with MDA-MB-435 melanoma, -93.8% (active); with SW-620 colon, -57% (active); in the assay with MCF7 breast, -67.1% (active); in the assay with HCT-116 colon it was -66.2% (active); in the assay with KM12 colon, -55.5% (active).
Regarding `N#Cc1c(NC(=O)c2ccco2)[n+]([O-])c2cc(F)c(F)cc2[n+]1[O-]`, the growth was 71.8% in the assay with T-47D breast; 98% in the assay with MDA-MB-435 melanoma; 87.5% in the assay on SW-620 colon; 67.5% with MCF7 breast; 101% in the assay with HCT-116 colon; 85% in the assay with KM12 colon.
In the case of `Cc1ccc(N)cc1CN1C(=O)c2ccccc2C1=O`, the growth in the assay on T-47D breast is 110%; with MDA-MB-435 melanoma, 106%; in the assay with SW-620 colon, 108%; with MCF7 breast, 108%; in the assay on HCT-116 colon, 93.4%; with HCC-2998 colon, 104%. Moreover, the growth in the assay with KM12 colon was 111%.
For `Cc1c(N)ccc(-c2ccc(N)c(C)c2S(=O)(=O)O)c1S(=O)(=O)O`, the growth in the assay on T-47D breast is 106%; in the assay with MDA-MB-435 melanoma, 114%; with SW-620 colon, 109%; in the assay with MCF7 breast, 108%; in the assay on HCT-116 colon, 101%; in the assay with HCC-2998 colon, 102%. Also, the growth in the assay with KM12 colon was 116%.
Regarding `CCc1ccc(C2=C(O)C(=O)C(c3ccc(CC)cc3)=C(O)C2=O)cc1`, the growth is 7.67% (active) with T-47D breast; -23% (active) in the assay with BT-549 breast; 2.8% (active) in the assay on SW-620 colon; 2.11% (active) in the assay on MCF7 breast; 1.12% (active) in the assay with HCT-116 colon; -1.36% (active) with KM12 colon.
For the molecule `O=C1CCC(=O)CC1`, the growth in the assay with T-47D breast is 102%; with SW-620 colon it was 103%; with MCF7 breast, 101%; in the assay on HCT-116 colon, 109%; with HCC-2998 colon it was 99.9%; in the assay on KM12 colon, 106%.
Take `COc1cc2c(cc1OCCCCCN1CCN(c3ncnc4ccccc34)CC1)N=CC1CCCN1C2=O` (configuration not stated): the growth was 10.6% in the assay with T-47D breast; -72.1% (active) with MDA-MB-435 melanoma; -1.54% (active) in the assay with SW-620 colon; 12.1% in the assay on MCF7 breast; 4.44% (active) in the assay with HCT-116 colon; -16.1% (active) with KM12 colon.
Regarding `CC(C)[C@@H]1CC[C@]2(CO2)[C@@H]2C(=O)OCC(C(=O)O)=C[C@H]21`, the growth was 12.3% with T-47D breast; -5.36% (active) in the assay on BT-549 breast; 5.52% (active) in the assay on SW-620 colon; 45.3% with MCF7 breast; 3.63% (active) in the assay on HCT-116 colon; 4.07% (active) with HCC-2998 colon. Also, the growth with KM12 colon was 2.53% (active).
For `O=C1CSC(c2c(F)cccc2Cl)N1NC(=O)C(O)(c1ccccc1)c1ccccc1` (configuration not stated), the growth in the assay with T-47D breast is 93.3%; in the assay on BT-549 breast, 104%; in the assay with SW-620 colon, 99.9%; in the assay on MCF7 breast it was 110%; with HCT-116 colon, 94.8%; in the assay on KM12 colon it was 108%.
Regarding `CC1(C)NC(=O)c2[nH]c3c(Cl)c(Cl)ccc3c2C1C#N` (configuration not stated), the growth in the assay with T-47D breast was 59.2%; in the assay with BT-549 breast, 73.3%; in the assay with SW-620 colon, 105%; in the assay with MCF7 breast it was 87%; with HCT-116 colon, 83.6%; in the assay with KM12 colon, 93.4%.
Consider `O=[N+]([O-])c1cc(Br)cc2c1[nH]c1ccc(Br)cc12`, for which the growth with T-47D breast was 42.9%; in the assay on MDA-MB-435 melanoma it was 86.4%; in the assay with SW-620 colon it was 67%; in the assay with MCF7 breast, 45.8%; in the assay with HCT-116 colon, 36.6%; in the assay on HCC-2998 colon, 94.3%. Also, the growth in the assay with KM12 colon was 71.4%.
Consider `CCCCCCCC(=O)SCC/C=C/[C@@H]1CC(=O)NCc2cccc(n2)C2=N[C@@](C)(CS2)C(=O)N[C@@H](C(C)C)C(=O)O1`, for which the growth in the assay on T-47D breast was -14.1% (active); with BT-549 breast it was 32%; in the assay on SW-620 colon, 3.63% (active); with MCF7 breast it was 15.5%; in the assay on HCT-116 colon, -27.7% (active); in the assay with HCC-2998 colon it was -73.4% (active). The growth in the assay on KM12 colon is 3.74% (active).
For `COc1ccc2c(c1)cn1c3ccc(O)cc3nc(N)c21`, the growth is 37.3% in the assay on T-47D breast; -16.6% (active) in the assay on MDA-MB-435 melanoma; 26.8% in the assay on SW-620 colon; 17.2% with MCF7 breast; 22.5% in the assay with HCC-2998 colon; 27.1% in the assay with KM12 colon.
Take `c1cn2cc(-c3ccc4cn[nH]c4c3)nc(Nc3ccc(N4CCOCC4)cc3)c2n1`: the growth with T-47D breast was 49.2%; in the assay on BT-549 breast, 66.2%; with SW-620 colon, 69.2%; in the assay on MCF7 breast, 66.2%; with HCT-116 colon, 52.4%; in the assay with KM12 colon, 20.5%.
For the molecule `O=S1(=O)OC(c2ccc(O)c(Cl)c2)(c2ccc(O)c(Cl)c2)c2ccccc21`, the growth is 97.2% in the assay with T-47D breast; 113% in the assay on MDA-MB-435 melanoma; 100% with SW-620 colon; 104% with MCF7 breast; 99.8% in the assay on HCT-116 colon; 103% in the assay with HCC-2998 colon. In addition, the growth in the assay on KM12 colon was 103%.
As for `CCN(CC)c1cc2oc3cc(N)cc(=N)c-3nc2cc1C`, the growth with T-47D breast was 39%; with MDA-MB-435 melanoma, -64.8% (active); in the assay with SW-620 colon, 24.1%; with MCF7 breast, 1.63% (active); in the assay on HCT-116 colon it was -12.2% (active); with HCC-2998 colon it was 100%. Besides, in the assay with KM12 colon, the growth is 40.2%.
For `CC(=O)OC(C(=O)c1ccccc1)c1ccccc1` (configuration not stated), the growth is 95.5% with T-47D breast; 108% in the assay on MDA-MB-435 melanoma; 99.3% in the assay with SW-620 colon; 95.8% with MCF7 breast; 95.8% in the assay on HCT-116 colon; 112% in the assay with HCC-2998 colon. Also, in the assay with KM12 colon, the growth was 101%.
As for `Clc1nc(Cl)c2ncn(CC#CCn3cnc4c(Cl)nc(Cl)nc43)c2n1`, the growth is -21.5% (active) with T-47D breast; 4.04% (active) in the assay on MDA-MB-435 melanoma; -44.7% (active) in the assay on SW-620 colon; -22.8% (active) in the assay with MCF7 breast; -34.6% (active) with HCT-116 colon; -45.8% (active) in the assay on KM12 colon.
As to `Cn1nccc1Nc1nccc(-c2ccn([C@H](CO)c3ccc(Cl)c(F)c3)c(=O)c2)n1`, the growth was 104% in the assay on T-47D breast; 93.6% in the assay on BT-549 breast; 62.7% with SW-620 colon; 93.1% in the assay on MCF7 breast; 36.9% in the assay with HCC-2998 colon; 82.8% in the assay on KM12 colon.
As for `CCOc1ccc(N=C(C)Nc2ccc(OCC)cc2)cc1`, the growth with T-47D breast is 105%; in the assay with MDA-MB-435 melanoma, 115%; in the assay on SW-620 colon, 104%; in the assay on MCF7 breast it was 102%; with HCT-116 colon, 104%; in the assay with HCC-2998 colon, 104%. Besides, the growth with KM12 colon is 117%.
As for `Oc1ccc(C(c2ccc(O)cc2)C(Cl)(Cl)Cl)cc1`, the growth is 94.3% in the assay with T-47D breast; 104% in the assay on MDA-MB-435 melanoma; 114% in the assay with SW-620 colon; 111% with MCF7 breast; 83.8% in the assay with HCT-116 colon; 122% in the assay with HCC-2998 colon. For the same molecule, the growth in the assay on KM12 colon was 104%.
